# From PubChem BioAssay AID1159580 (chemical genetic matrix, 2015)
# Several values for one entry are separate records, joined by “and”; a condition that tells them apart may be missing. Identical values can stand only once. The whole screen tested about 5,500 compounds, of which about 2,000 (36%) were called active. Roughly 18% stayed inconclusive and do not appear here. Some of the results follow. Values without a mark were called inactive. Rule as the data show it: active = normalized growth mostly below about 0.91 (no sharp cut-off); inconclusive = no clear call, values can overlap the other calls; inactive = mostly above about 0.92.
# Experiment: chemical genetic growth profiling, strain panel (AID 1159580);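 also: tested at 20 µM; growth read once vehicle control cultures reached saturation at 30 °C; 1 = growth at the plate median or of vehicle wells; lower values mean less growth of the strain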
# Conditions: growth OD
# [1] = S. cerevisiae deletion strains, locus YAL013W, strain DEP1, hits give low values
# [2] = S. cerevisiae deletion strains, locus YDR150W, strain NUM1, hits give low values
# [3] = S. cerevisiae deletion strains, locus YGR078C, strain PAC10, hits give low values
# [4] = S. cerevisiae deletion strains, locus YJR075W, strain HOC1, hits give low values
# [5] = S. cerevisiae deletion strains, locus YMR263W, strain SAP30, hits give low values
# [6] = S. cerevisiae deletion strains, locus YNL128W, strain TEP1, hits give low values
# [7] = S. cerevisiae deletion strains, locus YPL055C, strain LGE1, hits give low values
# [8] = S. cerevisiae deletion strains, locus YPL241C, strain CIN2, hits give low values
compound,measurement,setting,value
CS(=N)(=O)CC[C@H](N)C(=O)O (some centres not stated),normalized growth,[1],0.995
same,normalized growth,"S. cerevisiae deletion strains, locus YAL040C, strain CLN3, hits give low values",0.993
same,normalized growth,"S. cerevisiae deletion strains, locus YCL061C, strain MRC1 (second series), hits give low values",0.997
same,normalized growth,[2],1.02
same,normalized growth,"S. cerevisiae deletion strains, locus YDR363W, strain ESC2, hits give low values",0.962
same,normalized growth,"S. cerevisiae deletion strains, locus YER002W, strain NOP16, hits give low values",1
same,normalized growth,[3],0.969
same,normalized growth,[4],1.01
same,normalized growth,[5],1.01
same,normalized growth,[6],0.991
same,normalized growth,"S. cerevisiae deletion strains, locus YNL175C, strain NOP13, hits give low values",0.989
same,normalized growth,"S. cerevisiae deletion strains, locus YNL197C, strain WHI3, hits give low values",0.983
same,normalized growth,"S. cerevisiae deletion strains, locus YNL224C, strain SQS1, hits give low values",0.999
same,normalized growth,"S. cerevisiae deletion strains, locus YOR083W, strain WHI5 (second series), hits give low values",0.989
same,normalized growth,[7],1
same,normalized growth,[8],1
N[C@@H](Cc1cc(I)c(Oc2ccc(O)c(I)c2)c(I)c1)C(=O)O,normalized growth,[1],1.02
same,normalized growth,"S. cerevisiae deletion strains, locus YBR021W, strain FUR4, hits give low values",1.01
same,normalized growth,"S. cerevisiae deletion strains, locus YBR229C, strain ROT2, hits give low values",0.998
same,normalized growth,"S. cerevisiae deletion strains, locus YCL029C, strain bik1, hits give low values",1
same,normalized growth,"S. cerevisiae deletion strains, locus YDL035C, strain GPR1, hits give low values",1.01
same,normalized growth,"S. cerevisiae deletion strains, locus YDL074C, strain BRE1, hits give low values",1.03
same,normalized growth,"S. cerevisiae deletion strains, locus YDL101C, strain DUN1, hits give low values",1.02
same,normalized growth,"S. cerevisiae deletion strains, locus YDL134C, strain PPH21, hits give low values",1.01
same,normalized growth,"S. cerevisiae deletion strains, locus YDL185W, strain tfp1, hits give low values",1
same,normalized growth,"S. cerevisiae deletion strains, locus YDL192W, strain arf1, hits give low values",1
same,normalized growth,"S. cerevisiae deletion strains, locus YDR101C, strain arx1, hits give low values",0.986
same,normalized growth,[2],1.01
same,normalized growth,"S. cerevisiae deletion strains, locus YDR162C, strain NBP2, hits give low values",1.02
same,normalized growth,"S. cerevisiae deletion strains, locus YDR318W, strain mcm21, hits give low values",0.982
same,normalized growth,"S. cerevisiae deletion strains, locus YDR388W, hits give low values",1
same,normalized growth,"S. cerevisiae deletion strains, locus YDR502C, strain sam2, hits give low values",0.987
same,normalized growth,"S. cerevisiae deletion strains, locus YEL061C, strain CIN8, hits give low values",1
same,normalized growth,"S. cerevisiae deletion strains, locus YER110C, hits give low values",1
same,normalized growth,"S. cerevisiae deletion strains, locus YER155C, strain BEM2, hits give low values",1.01
same,normalized growth,"S. cerevisiae deletion strains, locus YER167W, strain BCK2, hits give low values",1
same,normalized growth,"S. cerevisiae deletion strains, locus YGL078C, strain dbp3, hits give low values",1
same,normalized growth,"S. cerevisiae deletion strains, locus YGL086W, strain mad1, hits give low values",0.99
same,normalized growth,"S. cerevisiae deletion strains, locus YGL248W, strain PDE1, hits give low values",1.01
same,normalized growth,[3],1.01
same,normalized growth,"S. cerevisiae deletion strains, locus YGR135W, strain pre9, hits give low values",0.991
same,normalized growth,"S. cerevisiae deletion strains, locus YGR229C, strain SMI1, hits give low values",1.02
same,normalized growth,"S. cerevisiae deletion strains, locus YGR252W, strain gcn5, hits give low values",0.929
same,normalized growth,"S. cerevisiae deletion strains, locus YHR030C, strain SLT2, hits give low values",1 and 0.914
same,normalized growth,"S. cerevisiae deletion strains, locus YHR079C, strain IRE1 (second series), hits give low values",0.99
same,normalized growth,"S. cerevisiae deletion strains, locus YHR079C, strain IRE1, hits give low values",0.846 (active)
same,normalized growth,"S. cerevisiae deletion strains, locus YHR094C, strain hxt1, hits give low values",1.01
same,normalized growth,"S. cerevisiae deletion strains, locus YHR129C, strain ARP1, hits give low values",0.999
same,normalized growth,"S. cerevisiae deletion strains, locus YHR200W, strain rpn10, hits give low values",0.994
same,normalized growth,"S. cerevisiae deletion strains, locus YIL066C, strain RNR3, hits give low values",1.01
same,normalized growth,"S. cerevisiae deletion strains, locus YIL073C, strain SPO22, hits give low values",1.02
same,normalized growth,"S. cerevisiae deletion strains, locus YIL125W, strain kgd1, hits give low values",1
same,normalized growth,"S. cerevisiae deletion strains, locus YIR030C, strain dcg1, hits give low values",1
same,normalized growth,"S. cerevisiae deletion strains, locus YJL095W, strain BCK1, hits give low values",0.971 and 0.977
same,normalized growth,"S. cerevisiae deletion strains, locus YJL134W, strain LCB3, hits give low values",1.01
same,normalized growth,"S. cerevisiae deletion strains, locus YJL168C, strain set2, hits give low values",1
same,normalized growth,"S. cerevisiae deletion strains, locus YJL187C, strain SWE1 (second series), hits give low values",1
same,normalized growth,"S. cerevisiae deletion strains, locus YJR043C, strain POL32, hits give low values",1.01
same,normalized growth,"S. cerevisiae deletion strains, locus YJR066W, strain TOR1, hits give low values",0.864
same,normalized growth,[4],0.996
same,normalized growth,"S. cerevisiae deletion strains, locus YKL009W, strain mrt4, hits give low values",0.979
same,normalized growth,"S. cerevisiae deletion strains, locus YKL068W, hits give low values",1.01
same,normalized growth,"S. cerevisiae deletion strains, locus YKL085W, strain MDH1 (second series), hits give low values",1.03
same,normalized growth,"S. cerevisiae deletion strains, locus YKL085W, strain MDH1, hits give low values",1.03
same,normalized growth,"S. cerevisiae deletion strains, locus YKL190W, strain CNB1, hits give low values",1.01
same,normalized growth,"S. cerevisiae deletion strains, locus YKR001C, strain vps1, hits give low values",0.967
same,normalized growth,"S. cerevisiae deletion strains, locus YLR039C, strain RIC1, hits give low values",0.978
same,normalized growth,"S. cerevisiae deletion strains, locus YLR058C, strain SHM2, hits give low values",1.01
same,normalized growth,"S. cerevisiae deletion strains, locus YLR102C, strain apc9, hits give low values",0.999
same,normalized growth,"S. cerevisiae deletion strains, locus YLR113W, strain HOG1, hits give low values",1.03
same,normalized growth,"S. cerevisiae deletion strains, locus YLR262C, strain YPT6, hits give low values",0.993
same,normalized growth,"S. cerevisiae deletion strains, locus YLR268W, strain sec22, hits give low values",0.982
same,normalized growth,"S. cerevisiae deletion strains, locus YLR330W, strain CHS5, hits give low values",1.01
same,normalized growth,"S. cerevisiae deletion strains, locus YLR342W, strain FKS1 (second series), hits give low values",1.01
same,normalized growth,"S. cerevisiae deletion strains, locus YLR371W, strain rom2, hits give low values",1
same,normalized growth,"S. cerevisiae deletion strains, locus YLR418C, strain cdc73, hits give low values",0.951
same,normalized growth,"S. cerevisiae deletion strains, locus YML016C, strain PPZ1, hits give low values",1.01
same,normalized growth,"S. cerevisiae deletion strains, locus YML032C, strain rad52, hits give low values",0.981
same,normalized growth,"S. cerevisiae deletion strains, locus YML124C, strain tub3, hits give low values",1.01
same,normalized growth,"S. cerevisiae deletion strains, locus YMR078C, strain ctf18, hits give low values",1.01
same,normalized growth,"S. cerevisiae deletion strains, locus YMR223W, strain ubp8, hits give low values",0.984
same,normalized growth,[5],1
same,normalized growth,"S. cerevisiae deletion strains, locus YMR307W, strain GAS1, hits give low values",1.06
same,normalized growth,"S. cerevisiae deletion strains, locus YNL067W, strain RPL9B, hits give low values",1.02
same,normalized growth,[6],1.02
same,normalized growth,"S. cerevisiae deletion strains, locus YNL153C, strain GIM3, hits give low values",1.01
same,normalized growth,"S. cerevisiae deletion strains, locus YNL233W, strain BNI4, hits give low values",1
same,normalized growth,"S. cerevisiae deletion strains, locus YNL250W, strain rad50, hits give low values",1.01
same,normalized growth,"S. cerevisiae deletion strains, locus YNL271C, strain bni1, hits give low values",0.995
same,normalized growth,"S. cerevisiae deletion strains, locus YNL298W, strain CLA4, hits give low values",1
same,normalized growth,"S. cerevisiae deletion strains, locus YNL307C, strain MCK1, hits give low values",0.939
same,normalized growth,"S. cerevisiae deletion strains, locus YNL322C, strain KRE1, hits give low values",1.02
same,normalized growth,"S. cerevisiae deletion strains, locus YNR052C, strain pop2, hits give low values",0.996
same,normalized growth,"S. cerevisiae deletion strains, locus YOL006C, strain TOP1, hits give low values",0.992
same,normalized growth,"S. cerevisiae deletion strains, locus YOL012C, strain htz1",1.15
same,normalized growth,"S. cerevisiae deletion strains, locus YOL147C, strain pex11, hits give low values",0.996
same,normalized growth,"S. cerevisiae deletion strains, locus YOR061W, strain CKA2, hits give low values",1.01
same,normalized growth,"S. cerevisiae deletion strains, locus YOR069W, strain VPS5, hits give low values",1
same,normalized growth,"S. cerevisiae deletion strains, locus YOR136W, strain idh2, hits give low values",1
same,normalized growth,"S. cerevisiae deletion strains, locus YOR144C, strain elg1, hits give low values",1
same,normalized growth,"S. cerevisiae deletion strains, locus YOR184W, strain ser1, hits give low values",0.963
same,normalized growth,"S. cerevisiae deletion strains, locus YOR231W, strain MKK1, hits give low values",1.01
same,normalized growth,"S. cerevisiae deletion strains, locus YOR316C, strain cot1, hits give low values",0.998
same,normalized growth,[7],1.05
same,normalized growth,[8],1.01
same,normalized growth,"S. cerevisiae deletion strains, locus YPL256C, strain CLN2, hits give low values",0.964
same,normalized growth,"S. cerevisiae deletion strains, locus YPR119W, strain clb2, hits give low values",1.01
same,normalized growth,"S. cerevisiae deletion strains, locus YPR141C, strain kar3, hits give low values",1.01
same,normalized growth,"S. cerevisiae deletion strains, locus YPR163C, strain tif3, hits give low values",1.01
same,normalized growth,"S. cerevisiae deletion strains, locus YPR167C, strain met16, hits give low values",1
same,normalized growth,"S. cerevisiae deletion strains, strain wtn01, hits give low values",0.984
same,normalized growth,"S. cerevisiae strains, strain wild type, hits give low values",1.01
